Laboratory results taken from PubChem BioAssay (NCI).
Several values for one entry are separate records, joined by “and”; a condition that tells them apart may be missing. Equal values may be shown once. Compounds without any hit were thinned out: in the full panel of roughly 79,000, 15% have a hit. Activity calls are given as the source filed them. Rule as the data show it: active = growth inhibition above about 70%; inactive = the rest.

How the values were obtained:
[1] = NCI Yeast Anticancer Drug Screen. Data for the rad50 strain (AID 155);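 also: 0% = growth of vehicle-only cultures of the same strain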; conditions: S. cerevisiae rad50 strain growth inhibition; at 50.0 µM; hits give high values
Outline: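 Relative growth inhibition (compound vs vehicle) was measured in yeast with a defined repair-gene alteration.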

[2] = NCI Yeast Anticancer Drug Screen. Data for the mec2-1 strain (AID 157); conditions: S. cerevisiae mec2-1 strain, at 50.0 µM, hits give high values
Outline: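 Each compound was tested on mec2-1 yeast, a strain altered in DNA damage repair or cell cycle control. Growth inhibition is reported relative to vehicle.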

[3] = NCI Yeast Anticancer Drug Screen. Data for the sgs1 mgt1 strain (AID 161);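 also: 0% = growth of cultures given vehicle only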; conditions: S. cerevisiae sgs1 mgt1 strain, at 50.0 µM, hits give high values
Outline: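 Inhibition of yeast growth, normalised to vehicle-treated controls, is reported for a strain bearing genetic alterations in DNA damage repair.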

[4] = NCI Yeast Anticancer Drug Screen. Data for the cln2 rad14 strain (AID 165);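 also: 0% = growth equal to vehicle treated cultures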; conditions: S. cerevisiae cln2 rad14 strain, at 50.0 µM, hits give high values
Outline: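 Test compounds were added to cln2 rad14 yeast cultures; inhibition of growth was then determined by comparison with vehicle treatment.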

[5] = NCI Yeast Anticancer Drug Screen. Data for the bub3 strain (AID 167); conditions: S. cerevisiae bub3 mutant strain, at 50.0 µM, hits give high values
Outline: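 Screening used yeast with an engineered genetic alteration affecting cell cycle control. Compound-exposed cultures were compared with vehicle cultures, and reduced growth was taken as inhibition.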

[6] = NCI Yeast Anticancer Drug Screen. Data for the mlh1 rad18 strain (AID 175); conditions: S. cerevisiae mlh1 rad18 strain growth inhibition; at 50.0 µM; hits give high values
Outline: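 Inhibition values reflect reduced growth of mutant yeast versus vehicle-treated controls following compound exposure; the mutations affect DNA damage repair.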

Measured: growth inhibition

CCN(CC)c1cc[c]([Hg][O]C(C)=O)cc1
active: [1] 99.2% | [2] 99% | [3] 99.5% | [4] 99.2% | [5] 99% | [6] 99.2%

CCOP(=O)(OCC)/C(C#N)=C/c1ccoc1
inactive: [1] -36% | [2] -5.8% | [3] -58.2% | [4] -15.2% | [5] -29.9% | [6] -51%

CCCCC1(C(C)C)C(=O)NC(=O)N(C)C1=O (stereo not given)
inactive: [1] -5.55% | [2] 8.9% | [3] 5.15% | [4] -12.7% | [5] 5.75% | [6] 5.3%

C1N2CN3CN1CN(C2)C3.[Cu+2]
inactive: [1] -15.4% | [2] -9.85% | [3] -14.7% | [4] -8.5% | [5] -15% | [6] -6.9%

CN(C(=O)Oc1ccccc1)c1ccc(S(=O)(=O)F)cc1
active: [1] 97.8% | [2] 98.7% | [3] 98.8% | [4] 96.4% | [5] 98.5% | [6] 98.7%

CC1(C)OP23(NC(=O)OC2(C(F)(F)F)c2ccccc2O3)OC1(C)C (stereo not given)
inactive: [1] -14.6% | [2] -13.5% | [3] -40.5% | [4] -4.1% | [5] -41.6% | [6] -27.4%

Cc1cc2n[se]nc2cc1C
inactive: [1] 18.3% | [2] -9.15% | [3] 20.6% | [4] 6.3% | [5] -6.65% | [6] 21.7%

CSC(SC)=C1C(=O)NC(=O)NC1=O
inactive: [1] -11.8% | [2] 1.65% | [3] 1.7% | [4] 10.2% | [5] -10.1% | [6] -16.4%

[Cl][Hg][c]1cccc(I)c1N=Nc1ccccc1
active: [1] 81.9%
inactive: [2] 21.3% | [3] 66.2% | [4] 4.9% | [5] 2.25% | [6] 69.8%

OC1=C2CCCCCC2=[N+]2CCCCC2C1 (stereo not given)
inactive: [1] 19.1% | [2] 33.6% | [3] 52.5% | [4] -1.6% | [5] 32.2%
active: [6] 70.8%

O=CC(O)C(O)C(O)C(O)COP(=O)(O)Cc1ccccc1 (stereo not given)
inactive: [1] -44.9% and 4.75% | [2] -12.2% and -25.2% | [3] -62% and -32.6% | [4] -25.3% and 28.1% | [5] -10.2% and -9.4% | [6] -48% and 7.55%

CCOC(=O)C1(O)N=C(c2ccccc2)c2ccccc2-n2cccc21 (stereo not given)
inactive: [1] -21.4% | [2] -45.2% | [3] -2.6% | [4] -23.9% | [5] 10.2% | [6] -3.2%

C=CCC1(/C(=C\CC)CCC)C(=O)NC(=O)NC1=O
inactive: [1] 15.1% | [2] -0.3% | [3] 1.75% | [4] -32% | [5] -0.2% | [6] 12.3%

Clc1cc[c]([Sn]([Cl])([c]2ccc(Cl)cc2)[c]2ccc(Cl)cc2)cc1
active: [1] 98.5% | [2] 98.5% | [3] 98.8% | [4] 97.7% | [5] 97.5% | [6] 98.3%

N.O=S(=O)(O)O.[Al]
inactive: [1] 6.55% | [2] 7.45% | [3] 4.85% | [4] -3.8% | [5] -5.1% | [6] -2.4%

COc1ccc(CC2C3=C(CCCC3)CCN2C)cc1 (stereo not given)
inactive: [1] 45.2% | [2] 21.9% | [3] 28.6% | [4] 21.8% | [5] 17.6% | [6] -25.8%

CCC(Br)(CC)C(N)=O
inactive: [1] -33.5% | [2] -5.4% | [3] -26.1% | [4] -89.7% | [5] -28.1% | [6] -27.9%

CC(C)N([P-]C(=O)[P-]N(C(C)C)C(C)C)C(C)C.[C-]#[O+].[C-]#[O+].[C-]#[O+].[C-]#[O+].[C-]#[O+].[C-]#[O+].[Fe].[Fe] (stereo not given)
inactive: [1] 3.4% | [2] 0.15% | [3] 3.55% | [4] 11.3% | [5] 2.3% | [6] -0.9%

CC1(C)SC2C(NC(=O)Cc3ccccc3)C(=O)N2C1C(=O)O (stereo not given)
inactive: [1] 1.45% | [2] -16.6% | [3] -22.4% | [4] -97.3% | [5] -36.1% | [6] -9.6%

[Be]=[Se]
inactive: [1] -21.1% | [2] -0.4% | [3] -2.9% | [4] 2.1% | [5] -11.4% | [6] 29.7%

CCC1=CC2CN3CCc4c([nH]c5ccccc45)C(C(=O)OC)(C2)C13 (stereo not given)
inactive: [1] 30.2% and -9.75% | [2] -26.9% and -17.9% | [3] -12.8% and -33.1% | [4] -19.3% and -6.65% | [5] -2.3% and -38.2% | [6] -17.6% and -19.2%

CO[C@H]1C[C@H](O[C@H]2CC[C@]3(C=O)[C@H]4CC[C@]5(C)[C@@H](C6=CC(=O)OC6)CC[C@]5(O)[C@@H]4CC[C@]3(O)C2)O[C@H](C)[C@H]1O[C@@H]1O[C@H](CO)[C@@H](O)[C@H](O)[C@H]1O
inactive: [1] 18.4% | [2] -11.1% | [3] 6.2% | [4] 12.2% | [5] 6.9% | [6] 32.3%

CC12CCC(O)CC1CCC1C2CCC2(C)C(C3=CC(=O)OC3)CCC12 (stereo not given)
inactive: [1] 7.05% | [2] 18.4% | [3] 30.6% | [4] 12.1% | [5] 12.1% | [6] 42.5%

COC1OC2COc3ccccc3OC2C(N=C(N)N[N+](=O)[O-])C1OS (stereo not given)
inactive: [1] -0.8% | [2] -7.55% | [3] 2.15% | [4] -24.7% | [5] -3.15% | [6] 11.3%

c1ccc(-c2sc3cccc[n+]3c2-c2ccccc2)cc1
inactive: [1] -5.3% | [2] 0.6% | [3] -14.5% | [4] -10.4% | [5] 13.4% | [6] -3.35%

CC1(C)SC2C(NC(=O)COc3ccccc3)C(=O)N2C1C(=O)O (stereo not given) (tested in a mixture with another compound)
inactive: [1] -3.75% | [2] 8.1% | [3] 2.3% | [4] -24.4% | [5] -2.15% | [6] 10%

C[N+](C)(C)CC(=O)O
inactive: [1] -4.3% and -7.25% | [2] -10.6% and 10.3% | [3] -20.4% and -6% | [4] 10.8% and -11.2% | [5] -29.2% and 3.4% | [6] -2.65% and -7%

OCC(O)C(O)C(O)C1C[O][Sb][O]1 (stereo not given)
inactive: [1] 0.85% | [2] 3.6% | [3] 7.85% | [4] -11.2% | [5] -2.85% | [6] 8.2%

CC(C)=C(OP1(=S)OCCN1C)C(C)(C)C(=O)N(C)C (stereo not given)
inactive: [1] -2.6% | [2] -3.65% | [3] -1.9% | [4] 12.8% | [5] 11.9% | [6] 4.45%

COC[C@]12CN(C=O)[C@H]3C4[C@H](OC)[C@H]1C3([C@@H](OC)C[C@H]2O)[C@@H]1C[C@@]2(O)[C@H](OC(=O)c3ccccc3)[C@@H]1[C@]4(OC(C)=O)[C@@H](O)[C@@H]2OC
inactive: [1] 9.45% | [2] 14.4% | [3] -13.8% | [4] -2.2% | [5] 0.2% | [6] 25.6%

S=C(N/N=C/c1ccc(Cl)cc1)NC1CN2CCC1CC2 (stereo not given)
inactive: [1] -1.6% | [2] 9.6% | [3] -22.1% | [4] -15.8% | [5] -7.9% | [6] 11.7%

CCC1(O)CC(O)c2c(O)c3c(c(O)c2C1C(=O)OC)C(=O)c1cccc(O)c1C3=O (stereo not given)
inactive: [1] 20.8% | [2] 39.8% | [3] 28.2% | [4] 21.8% | [5] 14.5% | [6] 36.8%

CC[C@H]1CN2CCc3c([nH]c4ccccc34)[C@@H]2C[C@@H]1/C(=C\OC)C(=O)OC
inactive: [1] 8.45% | [2] 3.8% | [3] 18.6% | [4] 9.35% | [5] 21.6% | [6] 0.65%

Nc1ccccc1Nc1ccccc1C(=O)[O-].Nc1ccccc1Nc1ccccc1C(=O)[O-].[Zn+2]
inactive: [1] -19.2% | [2] -7% | [3] -15.2% | [4] 10.2% | [5] -29.4% | [6] -7.55%

O=[As](O)(O)c1cc(N=Nc2ccc(-c3ccc(N=Nc4cc([As](=O)(O)O)c(O)cc4O)cc3)cc2)c(O)cc1O
inactive: [1] 0.1% | [2] 44% | [3] 33.2% | [4] -19.7% | [5] -4.2% | [6] 25.4%

C[CH2][Sn]([CH2]C)([CH2]CC(=O)OC)[CH2]CC(=O)OC
inactive: [1] 20.4% | [2] 18.4% | [3] 1% | [4] -11% | [5] -24.2% | [6] -64.2%

NC(=O)c1ccc([As](=O)(O)O)cc1[N+](=O)[O-]
inactive: [1] -2% | [2] 3.85% | [3] 5.05% | [4] -47.8% | [5] -6.9% | [6] -10.6%

ClCCN(CCCl)Cc1c2ccccc2cc2c1ccc1ccccc12
inactive: [1] 48.5% | [2] 9.2% | [3] 46.8% | [4] -38.3% | [5] -2.5% | [6] 65.5%

O=C1NC2(CCCCC2)C(=O)N1CCCCN(CCCl)CCCl
inactive: [1] 1% | [2] 9.8% | [3] 9.2% | [4] 5.2% | [5] 21.4% | [6] -5.85%

O=C([O-])C(F)(F)C(F)(F)F.[C-]#[O+].[C-]#[O+].[C-]#[O+].[C-]#[O+].[C-]#[O+].[Mn]
inactive: [1] -8% | [2] -29% | [3] 3.65% | [4] 0% | [5] 0.25% | [6] -7.25%
